# tim10-1 inh: tim10-1 yeast growth inhibition | S. cerevisiae tim10-1 ts strain growth, BacTiter-Glo, 24 h | inhibition, % at 20 µM | 330,000 compounds, 2.2% hits;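 active = inhibition of at least 40%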;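 also: mutant grown at 25 °C; 0% = DMSO wells with yeast and 100% = wells holding no yeast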
# TIM10 inh: growth inhibitors of TIM10 yeast strain; inhibition, % at 10 µM; S. cerevisiae TIM10 strain growth, BacTiter-Glo luminescence, 24 h; 330,000 compounds, 1.4% hits; AID 463195;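 active = inhibition of 40% or more at the single tested concentration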;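 also: wild-type TIM10 isogenic control strain grown at permissive 25 °C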
# NLRP3 yeast inh: blocks the NALP3 inflammasome reconstituted in yeast; Yeast reconstituted NLRP3/ASC/caspase-1, beta-gal luminescence, 24 h; inhibition, % at 10 µM; 330,000 compounds, 0.39% hits; AID 2825;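 active = inhibition of 50% or more; inactive = inhibition below 50%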;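 also: plate controls were induced DMSO wells for no effect and uninduced yeast grown without galactose for full effect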
# tim23-1 inh: tim23-1 yeast growth inhibition. AID 463212. inhibition, % at 20 µM. S. cerevisiae tim23-1 growth, BacTiter-Glo luminescence, 24 h. 330,000 compounds, 1.3% hits;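 active = growth inhibition of the mutant yeast at or above 50%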;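 also: temperature-sensitive mutant grown at 25 °C; plate controls were DMSO-treated mutant yeast for no effect and medium wells lacking yeast for full effect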
# NALP1 yeast inh: inhibitors of NALP1 inflammasome in yeast; inhibition, % at 10 µM; 280,000 compounds, 0.61% hits; S. cerevisiae NALP1/ASC/caspase-1 growth, X-gal OD620, 72 h; in the data active = inhibition mostly above about 24%, no sharp cut-off; inactive = mostly below about 32%
# PfHsp90 yeast 2: reduces growth (ATP signal) of yeast expressing P. falciparum Hsp90 | inhibition, % at 9.4 µM | 310,000 compounds, 0.32% hits | S. cerevisiae expressing PfHsp90, BacTiter-Glo ATP, 48 h; yeast lacking PDR1 and PDR3 efflux regulators | AID 504621;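 active = every replicate shows inhibition above about 80%, whatever the replicate mean, limit read from the data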;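 also: 0% = DMSO neutral controls and 100% = 20 µM radicicol positive controls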
# tim10-1 confirm: confirmation of tim10-1 mutant yeast growth inhibitors; shares compounds with tim10-1 inh; S. cerevisiae tim10-1 ts strain growth, BacTiter-Glo, 24 h; inhibition, % at 20 µM; 7,400 compounds, 56% hits; AID 463213;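 active = inhibition of yeast growth at or above a set limit in either of two repeat tests at 20 µM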;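 also: tim10-1 mutant grown at permissive 25 °C to find synthetic lethal compounds; 0% = DMSO yeast wells and 100% = medium wells without yeast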
# Active calls of the source: *; . = no result given. Shown are actives, neighbours in structure and some others; about 4.1% of the full set was active somewhere.
SMILES,tim10-1 inh,TIM10 inh,NLRP3 yeast inh,tim23-1 inh,NALP1 yeast inh,PfHsp90 yeast 2,tim10-1 confirm
COCCN(C(=O)CCC(=O)Nc1ccccn1)C(C(=O)NCCC(C)C)c1ccc(C)cc1 (stereo not drawn),15.0,-2.9,-1.7,14.2,9.8,-1.0,.
Cc1ccc(N2CN=C(c3ccccc3)NC2=S)cc1,43.9*,3.6,26.4,23.0,21.0,-16.1,0.8
CC(=O)Nc1ccc(OS(=O)(=O)c2ccc(C(C)(C)C)cc2)cc1,34.0,39.3,22.0,30.4,4.2,.,.
C=CCn1c(N)c(C(=O)Nc2cccc(C)c2)c2nc3ccccc3nc21,61.0*,28.3,11.5,10.6,1.6,-10.0,48.6*
O=C(Cc1coc2ccc3ccccc3c12)N1CCN(c2ncccn2)CC1,42.6*,19.7,27.2,30.5,16.3,.,24.0
CN(C)c1ccc(/C=N/NC(=O)C(=O)/C=C2\NC3(CCCC3)Cc3ccccc32)cc1,42.5*,28.3,14.3,42.4,32.3,-18.5,18.9
Cc1[nH]cnc1C(=O)N/N=C/c1ccc([N+](=O)[O-])s1,5.3,7.7,12.4,19.8,-16.2,11.3,.
O=c1nc(/C=C/c2ccc(-c3ccc(F)cc3)o2)cc(C(F)(F)F)[nH]1,47.2*,34.4,5.9,47.7,-5.0,.,31.0*
CC1CCC2C(=O)N(c3cc(Cl)ccc3OC(=O)c3ccco3)C(=O)C2C1 (stereo not drawn),40.7*,15.0,3.3,41.5,4.7,-5.5,34.0*
Cc1nc(Nc2nc(CSc3nc4ccccc4[nH]3)cc(=O)[nH]2)nc2ccccc12,3.6,4.1,10.0,17.0,15.1,-22.4,.
O=C(Nc1ccc2c(c1)OCO2)c1nn(-c2ccccc2)c(=O)c2ccccc12,44.0*,17.7,12.7,24.8,15.5,-13.9,17.4
COc1ccc(S(=O)(=O)NN(C)c2ncc(C(F)(F)F)cc2Cl)cc1,40.3*,7.3,3.1,15.1,-1.9,5.2,14.9
O=C1[C@@H]2[C@@H]3C[C@@H]([C@H]4ON=C(c5ccc(Cl)cc5Cl)[C@@H]34)[C@@H]2C(=O)N1C1CCCCC1,52.0*,13.5,1.1,41.1,31.9,-0.9,33.6*
COC(=O)/C(=C\Nc1ccc(Cl)cc1Cl)NC(=O)c1ccc(OC)cc1,17.2,-1.6,28.8,37.8,.,7.0,.
Nc1cc(-c2cccc(Br)c2)nn1Cc1ccccc1,45.7*,17.7,19.7,34.0,44.8,-3.6,18.5
CC(NC(=O)CNC(=O)c1cccs1)c1cccc(C(F)(F)F)c1 (stereo not drawn),5.5,4.2,13.6,8.8,.,-23.7,.
CC(Sc1n[nH]c(N)n1)C(=O)NC1CCCCC1C (stereo not drawn),-0.7,4.7,11.4,-0.9,-2.2,.,.
CC(SC1=NCCN1S(C)(=O)=O)c1ccccc1 (stereo not drawn),-6.0,3.7,0.9,0.0,2.6,-2.2,.
CC(C)(C)C(=O)N1CCN(c2nc3ccccc3s2)CC1,46.9*,2.1,22.5,24.7,10.6,-0.9,-8.9
CC(C)C(=O)Nc1ccc2c(c1)nc1n2CCSC1,8.6,4.3,-4.1,8.5,13.4,8.3,.
Cc1ccc(/C=C/C(=O)N2CCN(S(=O)(=O)/C=C/c3ccccc3)CC2)o1,9.6,8.6,18.7,22.2,.,12.2,.
Cc1cccc(NC(=O)NCCN2CCN(c3ccccc3)CC2)c1C,-1.9,19.7,30.7,3.4,19.5,0.5,.
COc1ccc(NC(=S)c2ccc3ccccc3n2)cc1,56.3*,16.1,36.7,39.7,-15.3,-7.3,10.0
CCn1ncc(/C=C/C(=O)c2ccccc2)c1C,45.6*,2.6,5.5,33.1,27.3,6.3,13.9
COc1cc(/C=N/NC(=O)Nc2ccccc2)ccc1OC(C)=O,12.7,19.5,-21.3,14.1,20.5,-35.8,.
SMILES,tim10-1 inh,TIM10 inh,NLRP3 yeast inh,tim23-1 inh,NALP1 yeast inh,PfHsp90 yeast 2,tim10-1 confirm
CCn1c(CSc2nc3ccccc3s2)n[nH]c1=S,41.6*,32.6,17.9,32.7,2.6,-18.5,31.7*
CC1=C(C(=O)Nc2cccc(C(=O)NC3CCCC(C)C3C)c2)SCCO1 (stereo not drawn),49.3*,5.1,14.5,40.1,12.4,-9.9,9.6
COCC1CCCCN1C(=O)c1ccc2nc(Cc3ccc(OC)c(OC)c3)oc2c1 (stereo not drawn),6.6,9.3,13.4,13.8,19.0,-73.5,.
O=C(O)c1ccc(COc2ccc(/C=N/NC(=O)c3cccs3)cc2)cc1,10.8,2.5,9.9,15.9,-6.5,-2.9,.
CC(C)(C)NC(=S)NNC(=O)[C@H]1C[C@@H]1c1ccccc1,15.1,15.4,11.2,3.5,-0.6,5.4,.
COc1ccc(C(=S)NCS(=O)(=O)c2ccc(C)cc2)cc1,40.4*,15.5,-1.5,32.1,1.8,1.5,19.3
COc1ccc(C(=O)NC2CCN(CC(=O)NCc3ccccc3F)CC2)cc1,-5.0,0.7,10.1,-9.6,19.2,-18.2,.
CCOC(=O)c1ccc(-c2c(-c3ccccc3OC)sc3cc4c(cc23)OCO4)cc1F,15.2,6.5,1.5,13.8,.,11.9,.
CC(C)c1cc(-c2cc(C(=O)NCc3ccccc3)on2)nc(NCC2CC2)n1,44.2*,15.6,31.2,48.0,5.6,-31.3,28.6
COc1ccccc1C(=O)NNC(=O)c1cccc(C)c1,-0.4,-4.1,18.8,6.5,13.6,-13.7,.
COc1ccc2sc(-c3ccc(S(C)(=O)=O)cc3)c(C#CCO)c2c1,43.1*,15.4,16.8,46.9,.,-11.0,41.0*
Cc1occc1C(=O)Nc1sc2c(c1C(N)=O)CCCCC2,48.5*,38.7,3.4,27.7,15.2,-17.4,23.3
Cc1nn(C(C)(C)C)c(C)c1/C=N/OC(=O)Nc1ccc(Cl)cc1,42.5*,26.1,34.5,42.7,.,8.0,30.2
COc1ccc(NC(=O)C2CC(=O)n3cnnc3S2)cc1 (stereo not drawn),39.5,33.2,-12.1,-2.5,24.4,10.0,.
CCN(CC)C(=O)c1c(-c2ccccc2)oc2ccc(OC)cc12,41.1*,24.0,-5.6,43.6,28.9,4.4,21.1
CCc1ccc(-c2cc(C)no2)cc1S(=O)(=O)NCc1ccccc1OC,40.6*,-4.9,7.5,30.2,12.1,17.8,6.7
CCOC(=O)/C(=C\c1ccc([N+](=O)[O-])o1)NC(=O)c1ccccc1,47.3*,33.7,7.3,44.3,-6.4,-27.0,42.5*
CCOc1ccccc1N1CCN(C(=O)c2ccc(-c3ccc(OC(C)=O)cc3)cc2)CC1,40.6*,15.6,2.9,37.9,6.5,-20.7,22.9
COc1ccc(CCC(=O)N2CCN(S(=O)(=O)c3ccc(OC(F)(F)F)cc3)CC2)cc1,16.1,13.9,15.3,22.5,.,-32.6,.
O=C(COc1ccc(Cl)cc1Cl)N/N=C/CCc1ccccc1,16.4,13.0,3.3,13.7,-1.0,8.2,.
O=C(NC(=S)NCc1ccc(Cl)cc1Cl)c1ccco1,16.1,6.9,5.6,41.9,.,-9.8,.
Clc1ccc(Cn2c(/C=C/c3ccco3)nc3ccccc32)cc1,47.8*,31.0,5.6,45.2,49.0,8.3,39.8*
